Experimental findings from PubChem BioAssay (Tox21) are described below.

Where “and” joins values, the source holds several entries; their conditions need not be identical. Equal values may be shown once. Results filed as inconclusive are left out. Calls of active or inactive are those of the source. Unless noted, calls come from the whole dose curve; as a rule, active = well fitted curve in the direction sought with a large enough effect in the repeat runs; inconclusive = weak or mixed curves; inactive = no such curve, though single readings can be large; an effect the other way counts as inactive or inconclusive.

Test [1] in a line: qHTS assay for small molecules that induce genotoxicity in human embryonic kidney cells expressing luciferase-tagged ATAD5 (AID 651632). Note: nearly all actives have a fitted effect of over 15% in size. Note: potency is the fitted concentration of half-maximal effect. The procedure, abridged: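 HEK293T cells carrying a luciferase reporter tagged to ATAD5 were exposed to compound or DMSO vehicle for 16 hr at 37C, 5% CO2. Amplite was added, and after 30 min at room temperature luciferase activity was read as a marker of ATAD5 induction.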

The nature of test [2]: qHTS assay for small molecule agonists of the p53 signaling pathway - cell viability (AID 651633; calls by dose curve; note: nearly all actives have a fitted effect of over 30% in size; note: potency is the fitted concentration of half-maximal effect). The method in brief: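 Viability counter-read: CellTiter-Glo luminescence (30 min, room temperature) in the same p53RE-bla plates. These plates had been exposed to compounds for 16 h at 37 C.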
A short description of test [3]: qHTS assay for small molecules that induce genotoxicity in human embryonic kidney cells expressing luciferase-tagged ATAD5 - cell viability (AID 651634; calls by dose curve; note: nearly all actives have a fitted effect of over 25% in size; note: potency is the fitted concentration of half-maximal effect). The procedure, abridged: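 HEK293T cells expressing luciferase-tagged ATAD5 were exposed to compound or DMSO for 15.5 hr at 37C, 5% CO2. Viability was then read as live-cell protease activity by CellTiter-Fluor fluorescence after 30 min at 37C.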

Test [4] is described as follows: qHTS assay for small molecule disruptors of the mitochondrial membrane potential - cell viability (AID 720634; calls by dose curve; note: nearly all actives have a fitted effect of over 20% in size; note: potency is the fitted concentration of half-maximal effect). The method in brief:
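HepG2 cells seeded overnight at 37 C, then exposed to compound or DMSO for 1 hr at 37 C, 5% CO2. m-MPI dye added, then CellTiter-Glo for 30 min at room temperature; viability read as ATP luminescence.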

Test [5] can be described thus: qHTS assay for small molecule disruptors of the mitochondrial membrane potential (AID 720635). Note: potency is the fitted concentration of half-maximal effect. The method in brief: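 Mitochondrial membrane potential tracked with Mito-MPS dye, red aggregates (ex 540/em 590 nm) against green monomers (ex 490/em 535 nm). Compound treatment 1 hr at 37C, dye 30 min in HepG2.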
Test [6] is described as follows: qHTS assay to test for compound auto fluorescence at 590 nm (red) in HepG2 cells (AID 720674). The procedure, abridged:
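1 hr compound incubation on HepG2 cells, 37 C, 5% CO2; plate read ex 540 nm / em 590 nm; intensities reported as Rose Bengal sodium equivalents.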

The nature of test [7]: qHTS assay to test for compound auto fluorescence at 535 nm (green) in HepG2 cells (AID 720675).
Test [8] is described as follows: qHTS assay to test for compound auto fluorescence at 460 nm (blue) in HEK293 cells (AID 720678). The method in brief:
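HEK293 cells (2,000/well, medium with 10% dialyzed FBS) attached 4-5 hr, then exposed to compound overnight at 37C, 5% CO2. Blue fluorescence read at 405/460 nm, with triamterene as reference fluorophore.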

Test [9] is described as follows: qHTS assay to test for compound auto fluorescence at 590 nm (red) in HEK293 cells (AID 720679). The method in brief: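 HEK293 cells (2,000/well, 10% dialyzed FBS) attached 4-5 hr, then dosed with compound or DMSO and incubated overnight at 37C, 5% CO2. Red fluorescence read at 540/590 nm, Rose Bengal sodium as reference fluorophore.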
Test [10] is described as follows: qHTS assay to test for compound auto fluorescence at 535 nm (green) in HEK293 cells (AID 720680).
The nature of test [11]: qHTS assay to test for compound auto fluorescence at 460 nm (blue) in HEK293 cell free culture (AID 720681). The procedure, abridged:
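Blue fluorescence (Ex 405/Em 460 nm, triamterene-equivalent) was read immediately after pin transfer of compound or DMSO into medium (DMEM, 10% FBS) without cells.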

The nature of test [12]: qHTS assay to test for compound auto fluorescence at 535 nm (green) in HEK293 cell free culture (AID 720682). The method in brief: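 Green-label autofluorescence (485 nm excitation, 535 nm emission) measured on compound added to cell-free culture medium (DMEM, 10% FBS). Output is expressed relative to fluorescein.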
A short description of test [13]: qHTS assay to test for compound auto fluorescence at 590 nm (red) in HEK293 cell free culture (AID 720683). The method in brief: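 Red-channel autofluorescence of compounds in culture medium (DMEM, 10% FBS), no cells, measured at 540/590 nm. Rose Bengal sodium is the reference fluorophore for equivalence.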
Test [14] is described as follows: qHTS assay to test for compound auto fluorescence at 590 nm (red) in HepG2 cell free culture (AID 720684). The method in brief: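 Plate contents were MEM with 10% FBS plus test compound or DMSO, no cells. Fluorescence was recorded with 540 nm excitation and 590 nm emission.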
A short description of test [15]: qHTS assay to test for compound auto fluorescence at 460 nm (blue) in HepG2 cell free culture (AID 720685). The method in brief: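 Compound (23 nL) or DMSO pinned into cell-free MEM with 10% FBS; blue fluorescence read at 405/460 nm excitation/emission, expressed as auto-fluorescence equivalency to triamterene.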
A short description of test [16]: qHTS assay to test for compound auto fluorescence at 535 nm (green) in HepG2 cell free culture (AID 720686).
A short description of test [17]: qHTS assay to test for compound auto fluorescence at 460 nm (blue) in HepG2 cells (AID 720687). The method in brief: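 Blue-channel autofluorescence (Ex/Em 405/460 nm, triamterene-equivalent) was measured after 1 hr compound exposure at 37 C, 5% CO2. Cells were HepG2, plated overnight at 37 C in MEM plus 10% FBS.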
Test [18] addresses Glucocorticoid receptor (Homo sapiens) (UniProt P04150). The test can be described thus: qHTS assay to identify small molecule agonists of the glucocorticoid receptor (GR) signaling pathway (AID 720691; active = well fitted activation curve with a large enough effect in the signal ratio in the repeat runs, not every such curve was filed as active; the % refers to the signal ratio). The procedure, abridged: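 GR-bla HeLa cells (beta-lactamase reporter under glucocorticoid response element) were plated 4 h at 37 C/5% CO2, given compounds in DMSO, and incubated 18 h at 37 C. LiveBLAzer B/G FRET substrate was added for 2 h at room temperature, then fluorescence intensity read.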

Test [19] shares this target. Description: qHTS assay to identify small molecule antagonists of the glucocorticoid receptor (GR) signaling pathway (AID 720692; active = well fitted inhibition curve with a large enough effect in the signal ratio in the repeat runs, not every such curve was filed as active; the % refers to the signal ratio; note: potency is the fitted concentration of half-maximal effect). The procedure, abridged:
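GR-bla HeLa cells (beta-lactamase reporter under glucocorticoid response element) were pre-plated 4 h at 37 C, treated with compounds plus 5 nM dexamethasone (final) for 18 h, then read by LiveBLAzer B/G FRET fluorescence after 2 h.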

Sequence of Glucocorticoid receptor (Homo sapiens) (P04150 whole entry, looked up): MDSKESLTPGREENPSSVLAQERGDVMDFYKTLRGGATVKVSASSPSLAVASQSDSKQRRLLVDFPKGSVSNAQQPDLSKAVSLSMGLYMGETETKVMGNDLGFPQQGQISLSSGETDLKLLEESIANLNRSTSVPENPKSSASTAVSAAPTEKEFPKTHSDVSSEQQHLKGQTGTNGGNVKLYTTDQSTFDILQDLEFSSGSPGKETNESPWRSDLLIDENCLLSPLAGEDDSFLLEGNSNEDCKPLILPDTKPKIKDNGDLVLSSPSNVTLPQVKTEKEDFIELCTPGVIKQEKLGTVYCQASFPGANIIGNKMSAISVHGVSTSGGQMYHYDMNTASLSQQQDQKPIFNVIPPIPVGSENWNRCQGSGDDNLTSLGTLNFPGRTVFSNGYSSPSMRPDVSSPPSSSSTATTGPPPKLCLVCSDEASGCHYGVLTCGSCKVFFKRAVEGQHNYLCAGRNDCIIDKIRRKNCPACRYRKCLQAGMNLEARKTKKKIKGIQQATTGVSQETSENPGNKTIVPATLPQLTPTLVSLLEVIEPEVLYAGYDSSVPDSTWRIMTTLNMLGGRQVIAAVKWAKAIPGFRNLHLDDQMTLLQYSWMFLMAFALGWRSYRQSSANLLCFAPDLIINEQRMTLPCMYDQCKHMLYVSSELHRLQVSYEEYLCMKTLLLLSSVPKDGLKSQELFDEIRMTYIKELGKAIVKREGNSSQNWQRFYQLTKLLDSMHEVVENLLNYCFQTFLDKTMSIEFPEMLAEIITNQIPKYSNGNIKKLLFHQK

For the compound `Clc1cccc(Cl)c1`, the Potency entry in test [1], in [2], in [3], in test [4], in test [5] and in [8] was “inactive” throughout. The Potency result in [11], in test [15], in test [17] and in [19] was “inactive” each time. Moreover, the result in test [6], in [7], in test [9], in [10], in test [12] and in test [13] was inactive. Moreover, the call in test [14], in test [16] and in test [18] was inactive.

As to `Cc1cccc(N=Nc2ccc(N(C)C)cc2)c1`, the Potency was 986 nM (active) and 1.93 µM (active) in [1]; 35 µM (active) and 27.3 µM (active) in test [3]; 19.7 µM (active) and 21.7 µM (active) in [4]; 24.8 µM (active) and 27.3 µM (active) in [5]. Also, the Potency result in [2], in test [8], in [11], in test [15] and in [17] was “inactive” in each case. The call in test [6], in test [7], in test [9], in [10], in [12] and in test [13] was inactive. Also, the outcome in test [14], in test [16] and in [18] was inactive.

Regarding `C[N+](C)(C)CC(=O)O`, the Potency entry in test [1], in test [2], in test [3], in test [4], in test [8] and in test [11] was “inactive” throughout. Also, the Potency entry in test [15] and in test [17] was “inactive” each time. Moreover, the compound was called inactive in [6], in [7], in [9], in test [10], in test [12] and in test [13]. In addition, the result in test [14] and in [16] was inactive.

Regarding `O=[N+]([O-])c1ccc(Nc2ccccc2)cc1`, the Potency entry in test [1], in [2], in test [8], in [11], in test [15] and in test [17] was “inactive” in each case. For the same compound, the Potency in [3] is 54.5 µM (active); in test [4] it was 61.1 µM (active); in test [5], 7.75 µM (active) and 2.73 µM (active); in test [19] it was 49.4 µM (active). Further, the compound was classed as inactive in test [6], in test [7], in test [9], in test [10], in test [12] and in [13]. The outcome in [14] and in test [18] was inactive.

In the case of `COc1ccc(O)c(C(C)(C)C)c1`, the Potency entry in test [1], in test [2], in [3], in [4], in test [8] and in test [11] was “inactive” throughout. The Potency entry in test [15], in test [17] and in test [19] was “inactive” in each case. Besides, the Potency in test [5] was 30.7 µM (active) and 24.3 µM (active). The compound was classed as inactive in test [6], in test [7], in test [9], in test [10], in [12] and in [13]. The compound was called inactive in test [14], in test [16] and in test [18].

`CC(C)(c1ccc(OCC2CO2)cc1)c1ccc(OCC2CO2)cc1` (centres undefined): the Potency result in test [1], in test [3], in test [8], in test [11], in test [15] and in [17] was “inactive” in each case. Besides, the Potency was 61.9 µM (active) and 61.1 µM (active) in test [2]; 49 µM (active) in [19]. Besides, the result in test [6], in test [7], in test [9], in test [10], in test [12] and in [13] was inactive. For the same compound, the result in test [14], in test [16] and in test [18] was inactive.

Take `Cl`: the Potency result in test [3], in [8], in test [11], in test [15] and in [17] was “inactive” each time. In addition, the result in test [6], in test [7], in [9], in test [10], in [12] and in [13] was inactive. Besides, the outcome in test [14] was inactive.

Regarding `Oc1ccc(Cl)cc1Cc1ccccc1`, the Potency entry in test [1], in test [8], in [11], in [15] and in test [17] was “inactive” throughout. Moreover, the Potency in test [2] was 55.1 µM (active); in test [4], 13.3 µM (active) and 21.7 µM (active) and 15.4 µM (active); in test [5], 5.96 µM (active) and 2.43 µM (active) and 1.55 µM (active). In addition, the compound was called inactive in test [6], in [7], in test [9], in test [10], in test [12] and in test [13]. Further, the call in [14] was inactive.
